The text below walks through data of the supplement of paper PMC12819154, “High-throughput peptide-centric local stability assay extends protein–ligand identification to membrane proteins, tissues and bacteria” (Nature Structural & Molecular Biology, 2025).

Chain of UniProt Q64310 (Q64310 whole entry): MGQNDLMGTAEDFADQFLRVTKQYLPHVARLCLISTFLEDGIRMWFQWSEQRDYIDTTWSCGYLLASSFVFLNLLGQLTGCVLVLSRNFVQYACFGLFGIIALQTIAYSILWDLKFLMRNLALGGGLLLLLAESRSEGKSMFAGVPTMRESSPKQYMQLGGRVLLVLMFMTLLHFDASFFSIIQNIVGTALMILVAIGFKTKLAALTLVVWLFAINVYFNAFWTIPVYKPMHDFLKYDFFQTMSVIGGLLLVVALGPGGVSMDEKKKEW
Chain of UniProt Q60737 (Q60737 whole entry): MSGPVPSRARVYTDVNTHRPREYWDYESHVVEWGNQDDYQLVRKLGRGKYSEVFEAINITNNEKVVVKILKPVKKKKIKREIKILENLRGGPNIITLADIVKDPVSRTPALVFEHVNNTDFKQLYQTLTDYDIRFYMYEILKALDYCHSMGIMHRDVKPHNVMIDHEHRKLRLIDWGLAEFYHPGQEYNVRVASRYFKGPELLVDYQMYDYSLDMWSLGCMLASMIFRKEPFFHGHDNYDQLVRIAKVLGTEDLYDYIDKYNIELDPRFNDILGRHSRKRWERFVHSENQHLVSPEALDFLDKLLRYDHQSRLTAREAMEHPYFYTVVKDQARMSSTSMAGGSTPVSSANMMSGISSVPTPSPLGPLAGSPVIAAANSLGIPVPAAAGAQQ
Chain of UniProt Q8BTH8 (Q8BTH8 whole entry): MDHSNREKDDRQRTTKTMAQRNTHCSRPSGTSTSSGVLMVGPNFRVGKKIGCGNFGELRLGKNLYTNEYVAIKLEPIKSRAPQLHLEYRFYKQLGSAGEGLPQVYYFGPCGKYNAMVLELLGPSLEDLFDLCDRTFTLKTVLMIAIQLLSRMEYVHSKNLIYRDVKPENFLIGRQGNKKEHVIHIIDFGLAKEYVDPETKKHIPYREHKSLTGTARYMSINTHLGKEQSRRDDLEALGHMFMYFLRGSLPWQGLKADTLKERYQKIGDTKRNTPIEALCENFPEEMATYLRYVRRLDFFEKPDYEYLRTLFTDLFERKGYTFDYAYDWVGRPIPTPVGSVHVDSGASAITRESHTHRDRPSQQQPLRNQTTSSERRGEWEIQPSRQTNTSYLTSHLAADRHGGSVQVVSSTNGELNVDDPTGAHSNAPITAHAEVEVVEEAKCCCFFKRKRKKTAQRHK
Chain of UniProt Q8R4K2 (Q8R4K2 whole entry): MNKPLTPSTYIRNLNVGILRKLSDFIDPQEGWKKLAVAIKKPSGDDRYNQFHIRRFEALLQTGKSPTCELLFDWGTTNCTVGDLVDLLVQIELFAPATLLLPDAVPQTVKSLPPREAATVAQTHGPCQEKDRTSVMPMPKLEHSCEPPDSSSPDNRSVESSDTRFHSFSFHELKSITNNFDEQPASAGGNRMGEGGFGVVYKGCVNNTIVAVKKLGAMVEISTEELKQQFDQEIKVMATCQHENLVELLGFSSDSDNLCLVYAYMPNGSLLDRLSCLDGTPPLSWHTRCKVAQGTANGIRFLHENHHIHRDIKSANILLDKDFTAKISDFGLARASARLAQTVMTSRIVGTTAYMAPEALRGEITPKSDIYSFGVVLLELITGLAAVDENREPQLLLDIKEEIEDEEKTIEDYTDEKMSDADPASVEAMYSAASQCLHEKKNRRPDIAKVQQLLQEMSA
Chain of UniProt Q9R233 (Q9R233 whole entry): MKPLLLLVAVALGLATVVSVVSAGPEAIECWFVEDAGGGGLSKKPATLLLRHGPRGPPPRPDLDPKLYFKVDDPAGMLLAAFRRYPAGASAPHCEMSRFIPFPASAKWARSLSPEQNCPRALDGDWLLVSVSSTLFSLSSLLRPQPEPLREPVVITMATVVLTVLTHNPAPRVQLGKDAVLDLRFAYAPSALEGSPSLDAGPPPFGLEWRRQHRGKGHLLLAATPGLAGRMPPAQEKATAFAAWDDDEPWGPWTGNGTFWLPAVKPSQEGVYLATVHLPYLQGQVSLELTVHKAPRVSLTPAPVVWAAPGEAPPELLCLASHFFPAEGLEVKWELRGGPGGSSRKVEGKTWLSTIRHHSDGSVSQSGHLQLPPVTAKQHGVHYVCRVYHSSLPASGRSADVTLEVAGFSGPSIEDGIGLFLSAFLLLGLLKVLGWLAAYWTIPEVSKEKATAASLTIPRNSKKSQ
Chain of UniProt Q8BTW9 (Q8BTW9 whole entry): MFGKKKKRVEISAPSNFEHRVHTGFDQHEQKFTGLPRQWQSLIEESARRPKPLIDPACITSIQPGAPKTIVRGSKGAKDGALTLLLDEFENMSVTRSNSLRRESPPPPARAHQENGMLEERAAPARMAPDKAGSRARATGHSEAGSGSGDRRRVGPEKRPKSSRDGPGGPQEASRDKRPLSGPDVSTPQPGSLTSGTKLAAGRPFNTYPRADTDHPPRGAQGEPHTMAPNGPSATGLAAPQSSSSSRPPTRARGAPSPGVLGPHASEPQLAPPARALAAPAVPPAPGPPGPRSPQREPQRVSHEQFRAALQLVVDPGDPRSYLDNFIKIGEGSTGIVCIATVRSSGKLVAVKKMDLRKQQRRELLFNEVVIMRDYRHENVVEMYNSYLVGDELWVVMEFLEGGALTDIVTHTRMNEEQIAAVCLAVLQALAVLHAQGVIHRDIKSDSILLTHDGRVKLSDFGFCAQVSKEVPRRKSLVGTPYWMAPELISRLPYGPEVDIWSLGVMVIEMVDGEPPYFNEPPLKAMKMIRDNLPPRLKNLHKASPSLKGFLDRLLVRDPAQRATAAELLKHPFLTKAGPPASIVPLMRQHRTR
Chain of UniProt Q3UU96 (Q3UU96 whole entry): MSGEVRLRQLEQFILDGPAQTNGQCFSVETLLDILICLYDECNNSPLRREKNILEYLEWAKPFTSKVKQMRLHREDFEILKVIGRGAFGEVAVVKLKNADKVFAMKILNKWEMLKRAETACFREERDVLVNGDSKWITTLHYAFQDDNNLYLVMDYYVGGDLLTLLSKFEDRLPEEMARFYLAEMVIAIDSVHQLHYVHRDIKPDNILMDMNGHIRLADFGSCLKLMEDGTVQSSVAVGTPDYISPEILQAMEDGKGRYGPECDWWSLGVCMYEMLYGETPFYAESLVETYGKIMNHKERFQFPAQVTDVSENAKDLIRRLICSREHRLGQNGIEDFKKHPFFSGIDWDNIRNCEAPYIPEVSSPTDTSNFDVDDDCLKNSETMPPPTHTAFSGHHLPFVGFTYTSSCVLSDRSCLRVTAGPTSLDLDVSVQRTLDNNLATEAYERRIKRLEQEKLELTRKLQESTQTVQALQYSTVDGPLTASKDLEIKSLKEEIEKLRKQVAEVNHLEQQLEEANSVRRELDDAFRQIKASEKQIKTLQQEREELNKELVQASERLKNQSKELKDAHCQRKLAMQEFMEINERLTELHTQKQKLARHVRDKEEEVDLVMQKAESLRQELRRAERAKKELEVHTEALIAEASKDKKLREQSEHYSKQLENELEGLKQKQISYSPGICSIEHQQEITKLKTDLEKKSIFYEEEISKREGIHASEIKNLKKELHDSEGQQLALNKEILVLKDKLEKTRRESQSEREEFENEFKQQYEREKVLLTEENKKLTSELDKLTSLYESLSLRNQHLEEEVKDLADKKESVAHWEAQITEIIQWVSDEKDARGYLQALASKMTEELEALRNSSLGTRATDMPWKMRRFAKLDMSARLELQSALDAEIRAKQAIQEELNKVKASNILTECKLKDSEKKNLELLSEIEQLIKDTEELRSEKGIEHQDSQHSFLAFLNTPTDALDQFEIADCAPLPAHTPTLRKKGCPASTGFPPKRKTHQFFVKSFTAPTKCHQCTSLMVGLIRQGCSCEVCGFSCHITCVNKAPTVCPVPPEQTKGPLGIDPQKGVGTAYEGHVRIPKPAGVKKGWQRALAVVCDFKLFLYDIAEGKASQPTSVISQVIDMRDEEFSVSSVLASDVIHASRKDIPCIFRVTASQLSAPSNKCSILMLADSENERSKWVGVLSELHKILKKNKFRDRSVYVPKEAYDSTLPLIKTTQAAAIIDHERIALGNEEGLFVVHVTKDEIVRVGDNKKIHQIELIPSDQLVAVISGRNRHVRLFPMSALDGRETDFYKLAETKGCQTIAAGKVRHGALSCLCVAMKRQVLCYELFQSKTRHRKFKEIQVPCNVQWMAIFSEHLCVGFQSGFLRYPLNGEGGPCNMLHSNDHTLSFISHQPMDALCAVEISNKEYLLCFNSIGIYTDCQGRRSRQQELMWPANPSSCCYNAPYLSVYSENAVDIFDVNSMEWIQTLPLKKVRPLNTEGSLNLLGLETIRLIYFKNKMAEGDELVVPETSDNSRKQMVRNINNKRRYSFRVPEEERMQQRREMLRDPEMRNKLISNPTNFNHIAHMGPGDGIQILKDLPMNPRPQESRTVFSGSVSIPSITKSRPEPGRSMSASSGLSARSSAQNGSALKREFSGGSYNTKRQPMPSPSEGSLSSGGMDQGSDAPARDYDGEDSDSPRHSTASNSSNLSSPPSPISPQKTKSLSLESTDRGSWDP
Chain of UniProt P51174 (P51174 whole entry): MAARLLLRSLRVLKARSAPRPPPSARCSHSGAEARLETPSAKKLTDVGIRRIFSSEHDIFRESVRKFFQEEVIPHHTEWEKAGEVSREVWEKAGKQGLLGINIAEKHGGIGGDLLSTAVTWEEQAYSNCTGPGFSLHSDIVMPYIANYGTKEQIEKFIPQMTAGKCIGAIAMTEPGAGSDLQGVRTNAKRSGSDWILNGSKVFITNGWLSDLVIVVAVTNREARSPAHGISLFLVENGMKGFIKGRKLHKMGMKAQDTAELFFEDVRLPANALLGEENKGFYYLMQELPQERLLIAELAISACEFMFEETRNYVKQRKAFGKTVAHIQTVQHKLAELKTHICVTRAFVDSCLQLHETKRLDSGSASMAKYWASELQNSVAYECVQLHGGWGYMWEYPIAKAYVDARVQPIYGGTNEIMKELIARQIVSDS

Compound in this test: CN[C@@H]1C[C@H]2O[C@@](C)([C@@H]1OC)n1c3ccccc3c3c4c(c5c6ccccc6n2c5c31)C(=O)NC4 [staurosporine]
Description: log2 fold change of tryptic peptide abundance, ligand vs vehicle (limited proteolysis) (log2 ratio); higher = more trypsin-susceptible (destabilized). As to conditions: ligand concentration: 20 uM; sample: mouse liver crude lysate; replicate design: treated separately.
As to “UniProt P51174 (peptide sequence: SPAHGISLFLVENGMKGFIK, peptide start residue: 225)”, the log2 fold change came to 0.439.

“UniProt Q3UU96 (peptide sequence: LHREDFEILK, peptide start residue: 72)”: the log2 fold change was -1.65.

With “UniProt Q8R1Q8 (peptide sequence: NIDLVYK, peptide start residue: 292)”, the log2 fold change was determined as 0.28.

As for “UniProt Q60737 (peptide sequence: VYTDVNTHRPR, peptide start residue: 11)”, the log2 fold change stood at 0.264.

Consider “UniProt Q64310 (peptide sequence: SMFAGVPTMR, peptide start residue: 140)”, for which the log2 fold change amounted to 0.247.

Consider “UniProt Q76M72 (peptide sequence: WLIVTNKPQK, peptide start residue: 285)”, for which the log2 fold change is -2.63.

For “UniProt Q8BTH8 (peptide sequence: GSLPWQGLK, peptide start residue: 245)”, the log2 fold change is -0.593.

As to “UniProt Q8BRK8 (peptide sequence: DLKPENVLLDAQMNAK, peptide start residue: 139)”, the log2 fold change is -3.83.

As to “UniProt Q8BTW9 (peptide sequence: SYLDNFIK, peptide start residue: 321)”, the log2 fold change is -1.86.

On to “UniProt P62717 (peptide sequence: AHSIQIMK, peptide start residue: 121)”, for which the log2 fold change is 0.267.

“UniProt Q3TWW8 (peptide sequence: CSWQDLKDFMR, peptide start residue: 121)”: the log2 fold change was found to be 1.07.

In the case of “UniProt Q9R233 (peptide sequence: GKGHLLLAATPGLAGR, peptide start residue: 215)”, the log2 fold change was -1.39.

As to “UniProt Q8R4K2 (peptide sequence: GCVNNTIVAVK, peptide start residue: 203)”, the log2 fold change is -2.95.

“UniProt Q8C9S4 (peptide sequence: QEIEHLK, peptide start residue: 574)”: the log2 fold change was -1.24.
